Experimental data reported in PubChem BioAssay (Tox21).
Several values for one entry are separate records, joined by “and”; a condition that tells them apart may be missing. Equal entries are not always repeated. Results filed as inconclusive are left out. A call without a number means that no potency is given here. Where a structure was tested more than once in an assay, its records may differ in their call. Activity calls are given as the source filed them. Unless noted, calls follow the shape of the dose curve; as a rule, active = well fitted curve in the direction sought with a large enough effect in the repeat runs; inconclusive = weak or mixed curves; inactive = no such curve, though single readings can be large; an effect the other way counts as inactive or inconclusive.

Legend:
[1] = qHTS assay to identify small molecule antagonists of the estrogen receptor alpha (ER-alpha) signaling pathway using the BG1 cell line in the presence of 0.1 nM 17-beta-estradiol - cell viability counter screen (AID 1259241); also: nearly all actives have a fitted effect of over 40% in size
How it was run: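 VM7Luc4E2 cells (endogenous full-length ER-alpha, 4xERE-luciferase), cultured 5 days in charcoal-stripped serum, exposed to compounds with 0.1 nM 17beta-estradiol (final) for 22 hr at 37C. Viability read in same wells as live-cell protease fluorescence after 30 min.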

[2] = qHTS assay to identify small molecule antagonists of the androgen receptor (AR) signaling pathway using the MDA cell line in the presence of 0.5 nM R1881 - cell viability counter screen (AID 1259242); also: nearly all actives have a fitted effect of over 45% in size; also: potency is read from the fitted curve at half-maximal effect
How it was run: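 Viability of MDA-kb2 cells was multiplexed with the luciferase AR readout; after 16 hr with compounds and R1881 at 0.5 nM final, CellTiter-Fluor fluorescence was recorded.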

[3] = molecular target: Estrogen receptor (Homo sapiens) (UniProt P03372); test: qHTS assay to identify small molecule antagonists of the estrogen receptor alpha (ER-alpha) signaling pathway using the BG1 cell line in the presence of 0.1 nM 17-beta-estradiol (AID 1259244); also: nearly all actives have a fitted effect of over 50% in size; also: potency is read from the fitted curve at half-maximal effect
Estrogen receptor (Homo sapiens), sequence (P03372 whole entry, looked up): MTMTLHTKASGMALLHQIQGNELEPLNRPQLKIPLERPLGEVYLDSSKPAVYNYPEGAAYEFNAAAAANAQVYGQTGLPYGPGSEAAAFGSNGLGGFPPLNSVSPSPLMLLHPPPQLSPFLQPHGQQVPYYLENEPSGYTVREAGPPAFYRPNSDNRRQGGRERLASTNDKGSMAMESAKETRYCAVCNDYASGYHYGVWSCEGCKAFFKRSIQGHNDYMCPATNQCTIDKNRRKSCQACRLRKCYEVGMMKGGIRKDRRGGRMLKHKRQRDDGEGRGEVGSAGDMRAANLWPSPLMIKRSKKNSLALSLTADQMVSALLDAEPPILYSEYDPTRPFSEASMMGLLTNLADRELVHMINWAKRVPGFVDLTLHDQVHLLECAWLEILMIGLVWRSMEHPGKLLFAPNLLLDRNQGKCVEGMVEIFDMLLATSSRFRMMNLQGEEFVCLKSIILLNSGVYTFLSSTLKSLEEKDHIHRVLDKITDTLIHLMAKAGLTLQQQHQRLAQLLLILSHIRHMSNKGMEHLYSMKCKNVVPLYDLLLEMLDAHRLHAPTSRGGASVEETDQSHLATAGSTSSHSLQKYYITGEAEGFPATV
How it was run: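 Estradiol at 0.1 nM (final) stimulates the endogenous ER-alpha of VM7Luc4E2 cells carrying an ERE-driven luciferase; compounds are co-incubated 22 h at 37C and luciferase output quantified by luminescence.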

[4] = qHTS assay to identify small molecule phospholipidosis (PLD) inducers (AID 1259344; active = well fitted curve in the direction sought with a large enough effect; an effect the other way counts as inactive or inconclusive)
How it was run: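 Phospholipidosis is scored by imaging LipidTOX-stained pits in HepG2 cells exposed to compound for 24 h at 37 C; pit counts and integrated intensities per well and per cell serve as outputs.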

[5] = qHTS assay to identify small molecule HDAC inhibitors (AID 1259364); also: potency is read from the fitted curve at half-maximal effect;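 also: wild-type HCT-116 cells with endogenous class I/II HDAC activity; nearly all actives have a fitted effect of over 45% in size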
How it was run: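 Read-out: luminescence of HDAC-Glo I/II reagent, 30 min RT, reflecting class I/II deacetylase activity in whole HCT-116 cells pre-exposed 2 h to DMSO-dissolved compounds.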

[6] = qHTS assay to identify small molecule agonists of the sonic hedgehog signaling (Shh) pathway - cell viability counter screen (AID 1259366); also: nearly all actives have a fitted effect of over 50% in size; also: potency is read from the fitted curve at half-maximal effect
How it was run: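 NIH/3T3-derived Gli1-Luc reporter cells, 2,000 per well, received compound after 4 h and were treated about 23 h at 37C. Viability measured in the same wells by CellTiter-Fluor fluorescence after 1 h.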

[7] = qHTS assay to identify small molecule antagonists of the sonic hedgehog signaling (Shh) pathway - cell viability counter screen (AID 1259367); also: nearly all actives have a fitted effect of over 55% in size; also: potency is read from the fitted curve at half-maximal effect
How it was run: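 Cells: 3T3 Gli1-Luc, 2,000/well, 4 hr pre-incubation. Compounds in DMSO, then conditioned medium. Incubation 24 hr, 37C, 5% CO2. CellTiter-Fluor at 23 hr, 1 hr, fluorescence.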

[8] = qHTS assay to identify small molecule agonists of the sonic hedgehog signaling (Shh) pathway (AID 1259368; calls by dose curve;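 also: NIH/3T3-derived 3T3Gli1-Luc cells carrying a stable Gli1-driven firefly luciferase reporter; series mostly up to about 92 µM; nearly all actives have a fitted effect of over 15% in size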)
How it was run: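 A Gli1 transcriptional response element controlled firefly luciferase in 3T3Gli1-Luc cells. Compounds and a positive control were added 4 hr after plating, and cells were incubated a further 24 hr at 37 C before luminescence detection.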

[9] = qHTS assay to identify small molecule HDAC inhibitors - cell viability counter screen (AID 1259365); also: series mostly up to about 92 µM; nearly all actives have a fitted effect of over 50% in size
How it was run: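 Wild-type HCT-116 cells, 1,500/well, cultured overnight, then compound-treated 2 h at 37 C. Viability measured as ATP luminescence with CellTiter-Glo after 30 min at room temperature.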

| Compound | Potency [1] | Potency [2] | Potency [3] | Potency [4] | Potency [5] | Potency [6] | Potency [7] | Potency [8] | Potency [9] |
| --- | --- | --- | --- | --- | --- | --- | --- | --- | --- |
| Cc1scc2c1N(C(=O)CN1CCN(C)CC1)c1ccccc1NC2=O | inactive | inactive | inactive | inactive | inactive | inactive | inactive | inactive | – |
| C=CC(=O)OCCCCCCCC | inactive | inactive | inactive | – | inactive | inactive | inactive | inactive | inactive |
| O=C(Oc1ccccc1)c1ccccc1O | inactive | inactive | inactive | inactive | – | inactive | inactive | inactive | inactive |
| CC[C@@H](N)CO | inactive | inactive | inactive | – | inactive | inactive | inactive | inactive | inactive |
| O=C(Nc1ccccc1SSc1ccccc1NC(=O)c1ccccc1)c1ccccc1 | inactive | inactive | 27.4 µM (active) and inactive | – | 27.4 µM (active) and 19.3 µM (active) | 13.8 µM (active) and 13.7 µM (active) | 13.8 µM (active) and 12.2 µM (active) | inactive | inactive |
| CC(C)CCOC(=O)c1ccc(N(C)C)cc1 | inactive | inactive | inactive | inactive | – | inactive | inactive | inactive | – |
| CC(=O)O[C@]1(C(C)=O)CC[C@H]2[C@@H]3C[C@H](C)C4=CC(=O)CC[C@]4(C)[C@H]3CC[C@@]21C | inactive | inactive | inactive | inactive | inactive | inactive | inactive | inactive | – |
| CCCCC(CC)COC(=O)CC(C(=O)OCC(CC)CCCC)S(=O)(=O)O (stereo not drawn) | inactive | inactive | inactive | inactive | inactive | – | inactive | inactive | inactive |
| COC(=O)/C=C/c1ccccc1 | inactive | inactive | inactive | – | inactive | inactive | inactive | inactive | inactive |
| CCOc1ccc2c(c1)C(C)=CC(C)(C)N2 | inactive | inactive | inactive | inactive | – | inactive | inactive | inactive | inactive |
| C=CC(=O)OCCCCCCOC(=O)C=C | inactive | inactive | inactive | – | inactive | 31 µM (active) and 61.1 µM (active) | 54.5 µM (active) | inactive | inactive |
| O=C(O)c1cc(Cl)cc(Cl)c1 | inactive | inactive | inactive | – | inactive | inactive | inactive | inactive | inactive |
| CCCNC(C)C(=O)Nc1ccccc1C (stereo not drawn) | inactive | inactive | inactive | inactive | inactive | inactive | inactive | inactive | inactive |
| CCCCOCCOC(=O)c1ccccc1C(=O)OCCOCCCC | inactive | inactive | 47.5 µM (active) and inactive | – | inactive | inactive | 53.3 µM (active) and inactive | inactive | – |
| CCn1c2ccccc2c2cc(N)ccc21 | inactive | inactive | inactive | – | inactive and 27.3 µM (active) | inactive | inactive | inactive | inactive |
| CC(C(O)c1ccc(O)cc1)N1CCC(Cc2ccccc2)CC1 (stereo not drawn) | inactive | inactive | inactive | – | inactive | inactive | inactive | inactive | inactive |
| c1ccc2c(c1)CCCC2C1=NCCN1 (stereo not drawn) | inactive | inactive | inactive | inactive | – | inactive | inactive | inactive | – |
| CC(=O)C1=C(C)[C@@H]2C[C@@]3(C1)[C@H](C)CC[C@H]3C2(C)C | inactive | inactive | inactive | – | inactive | inactive | inactive | inactive | inactive |
| CC(C)(c1ccccc1)c1ccc(Nc2ccc(C(C)(C)c3ccccc3)cc2)cc1 | inactive | inactive | inactive | – | inactive | inactive | inactive | inactive | inactive |
| Cc1cc(Cc2cc(C)cc(C(C)(C)C)c2O)c(O)c(C(C)(C)C)c1 | inactive | 30.8 µM (active) | 27.4 µM (active) | – | inactive | 43.5 µM (active) | 61.4 µM (active) | inactive | inactive |
| CCn1cc(C(=O)O)c(=O)c2cc(F)c(N3CCNC(C)C3)c(F)c21 (stereo not drawn) | inactive | inactive | inactive | inactive | – | inactive | inactive | inactive | inactive |
| CCCOC(=O)c1cc(O)c(O)c(O)c1 | inactive | inactive | inactive | inactive | – | 43.1 µM (active) | inactive | inactive | inactive |
| COc1nc(C)nc(Cl)c1NC1=NCCN1 | inactive | inactive | inactive | inactive | inactive | inactive | inactive | inactive | inactive |
